Assay outcomes: PubChem BioAssay, National Center for Advancing Translational Sciences (NCATS)
Cruzain inh Det – inhibitors of Trypanosoma cruzi cruzain with detergent; Potency, µM, inactives show max response, negative = inhibition, usual class: inhibitors; P25779; 200,000 compounds, 0.43% hits; purified cruzain, Z-FR-AMC fluorescence, 0.01% Triton;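 note: plate controls were neutral wells for no effect and buffer without enzyme for full effect; nearly all actives have a fitted effect of over 40% in size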
Target sequence (P25779 123-467 limits assumed): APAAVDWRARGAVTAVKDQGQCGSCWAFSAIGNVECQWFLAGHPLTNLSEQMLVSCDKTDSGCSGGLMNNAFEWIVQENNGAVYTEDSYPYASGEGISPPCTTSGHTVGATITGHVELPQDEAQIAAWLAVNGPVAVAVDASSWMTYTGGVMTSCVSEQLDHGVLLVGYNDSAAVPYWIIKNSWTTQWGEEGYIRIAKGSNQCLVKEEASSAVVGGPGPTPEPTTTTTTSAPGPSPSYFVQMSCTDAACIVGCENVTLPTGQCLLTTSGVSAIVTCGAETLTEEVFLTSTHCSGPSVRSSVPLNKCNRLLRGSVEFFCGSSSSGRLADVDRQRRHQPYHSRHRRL
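Enzyme 1.5 nM, Z-FR-AMC 2 uM, NaOAc 100 mM pH 5.5, DTT 5 mM, Triton X-100 0.01%; 15 min RT compound preincubation; kinetic ex360/em450, 60 s delta.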
Cruzain inh noDet – blocks cruzain activity in detergent-free assay; Potency, µM, for the others: max response, negative = inhibition, hits mostly inhibitors; 200,000 compounds, 2.3% hits; purified cruzain, Z-FR-AMC fluorescence, no detergent; P25779;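 note: plate controls were enzyme without inhibitor for no effect and buffer without enzyme for full effect; nearly all actives have a fitted effect of over 40% in size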
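Detergent-free condition (0.00005% Triton X-100) in acetate buffer pH 5.5 with DTT. 1.5 nM enzyme and compound were pre-mixed 15 min, then 2 uM Z-FR-AMC substrate added; reaction progress from fluorescence change between first and third reads (60 s).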
* hit, by the source's call. Sampled rows, rich in hits. Any-hit rate of the full collection: about 2.4%. Calls come from the whole dose curve; as a rule, active = well fitted curve in the direction sought with a large enough effect; inconclusive = small, poorly fitted or top-dose-only effect, or another doubt; inactive = no such curve, though single readings can be large; an effect the other way counts as inactive or inconclusive. Potency is the fitted concentration of half-maximal effect.

What do the screens show for `Clc1ccc(Cl)c(Nc2ccnc(SCc3ccccc3)n2)c1`?
Cruzain inh Det: -6%; Cruzain inh noDet: -12%

Results for COc1cc2ccccc2cc1C(=O)Nc1ccc2oc(-c3ccc(F)cc3Cl)nc2c1 ?
Cruzain inh Det: -1%; Cruzain inh noDet: 17%

What do the screens show for `CCn1c2ccccc2c2cc(/C=N/n3c(C)nnc3C)ccc21`?
Cruzain inh Det: -16%; Cruzain inh noDet: inconclusive

How did NC(=S)N/N=C/c1ccc(-c2cccc([N+](=O)[O-])c2)o1 do in these assays?
Cruzain inh Det: 2.8µM*; Cruzain inh noDet: 3.2µM*

What do the screens show for `COc1ccc(NC(=O)CCCc2nnc3n(C(C)C)c(=O)c4sccc4n23)cc1Cl`?
Cruzain inh Det: -1%; Cruzain inh noDet: 9%

Results for S=C(Nc1ccccc1)Nc1ccc(OCc2ccccc2)cc1 ?
Cruzain inh Det: 5%; Cruzain inh noDet: 13µM*

Results for Cc1ccc(-n2ncc3c(N4CCN(C)CC4)ncnc32)cc1C ?
Cruzain inh Det: 0%; Cruzain inh noDet: 3%

What do the screens show for `CCOC(=O)c1cc(OC(=O)c2ccccc2C)n(-c2ccccc2)n1`?
Cruzain inh Det: -5%; Cruzain inh noDet: -4%

What do the screens show for `COc1ccc(NC(=O)CSc2nc(-c3ccc(F)cc3)c3cccc(C)c3n2)cc1`?
Cruzain inh Det: 3%; Cruzain inh noDet: -7%

What do the screens show for `Cc1ccc(CNC(=O)CCCCn2c(=O)c3ccccc3n(Cc3ccc(Cl)cc3)c2=O)cc1`?
Cruzain inh Det: -2%; Cruzain inh noDet: 4%

Results for Cc1cc(C)cc(-n2c(C)cc(/C=C3\C(=N)N4N=C(CC(C)C)SC4=NC3=O)c2C)c1 ?
Cruzain inh Det: -7%; Cruzain inh noDet: 25µM*

How did CCOc1ccc2c(c1)nc(SCC(=O)c1ccc(Br)s1)n2C do in these assays?
Cruzain inh Det: 4%; Cruzain inh noDet: 25µM*

Results for O=C(c1ccc(Br)cc1)N1CCN(CCc2ccncc2)CC1 ?
Cruzain inh Det: 0%; Cruzain inh noDet: -1%

How did COc1cccc(NC(=O)CSc2nc3c([nH]c4ccccc43)c(=O)n2-c2ccccc2)c1 do in these assays?
Cruzain inh Det: -6%; Cruzain inh noDet: inconclusive

Results for COc1ccc(-c2csc(C3=C(O)CN(Cc4ccc(Cl)cc4)C3=N)n2)cc1OC ?
Cruzain inh Det: -6%; Cruzain inh noDet: -10%

Results for CCOc1ccc(Br)cc1S(=O)(=O)Nc1ccc(C(=O)Nc2ccccc2OC)cc1 ?
Cruzain inh Det: -5%; Cruzain inh noDet: 16µM*

What do the screens show for `CCOc1ccc(NC(=O)c2c(Nc3ccccc3C)sc(C(=O)c3ccc(Cl)cc3)c2N)cc1`?
Cruzain inh Det: -7%; Cruzain inh noDet: -27%

What do the screens show for `C[C@@H]1CCC2C(C)(C)C3CC21CC[C@@]3(C)O` (stereo not given in full)?
Cruzain inh Det: 2%; Cruzain inh noDet: 9%

Results for CCc1ccc(NCc2cc3ccc(OC)cc3n(CC(=O)Nc3ccc(C)c(Cl)c3)c2=O)cc1 ?
Cruzain inh Det: -3%; Cruzain inh noDet: 25µM*

Results for CCN(CC)C(=O)CSc1nnc2[nH]c(=O)cc(C)n12 ?
Cruzain inh Det: 0%; Cruzain inh noDet: 16%

How did COC(=O)c1cc(=O)n(Cc2ccc3c(c2)OCO3)c(=Nc2ccc(F)c(Cl)c2)s1 do in these assays?
Cruzain inh Det: -2%; Cruzain inh noDet: 20µM*

What do the screens show for `Cc1cccc(Nc2nnc(SCC(=O)Nc3cccnc3Cl)s2)c1`?
Cruzain inh Det: 25µM*; Cruzain inh noDet: 16µM*

How did Cc1ccc2oc(-c3cc(NC(=O)/C=C/c4ccco4)ccc3Cl)nc2c1 do in these assays?
Cruzain inh Det: -9%; Cruzain inh noDet: inconclusive

What do the screens show for `COc1ccc(C2NCCc3c2[nH]c2ccccc32)cc1CSc1nc2ccccc2s1` (stereo not given)?
Cruzain inh Det: -10%; Cruzain inh noDet: 25µM*

Results for O=C(CSc1nc2ccccc2c(=O)n1Cc1ccco1)NCc1ccco1 ?
Cruzain inh Det: -6%; Cruzain inh noDet: -27%

What do the screens show for `COc1ccc(NC(=O)c2ccc3ccccc3n2)cc1S(=O)(=O)Nc1ccccc1Cl`?
Cruzain inh Det: -2%; Cruzain inh noDet: 13µM*

How did Nc1nc(N2CCCCC2)nc(N(c2ccccc2)c2ccccc2)n1 do in these assays?
Cruzain inh Det: -5%; Cruzain inh noDet: 6%

What do the screens show for `COc1ccccc1C(=O)ON=C1c2ccccc2-c2ccccc21`?
Cruzain inh Det: -7%; Cruzain inh noDet: inconclusive

Results for COc1ccc2oc(=O)c(/C(C)=N/Nc3nc(-c4cc(C)ccc4C)cs3)cc2c1 ?
Cruzain inh Det: -21%; Cruzain inh noDet: 13µM*

What do the screens show for `COC(=O)CN1C(=O)CSc2ccc(S(=O)(=O)Nc3cccc(Br)c3)cc21`?
Cruzain inh Det: -10%; Cruzain inh noDet: -6%

Results for COC(=O)C(C)Sc1nnc2cc(C)c3cc(C)cc(C)c3n12 (stereo not given) ?
Cruzain inh Det: 0%; Cruzain inh noDet: 1%

Results for C/C=C/C=C/C=O ?
Cruzain inh Det: -1%; Cruzain inh noDet: 0%
